Inconclusive results are not listed. Some compounds were tested as several samples or in several runs, with calls that do not always agree. Calls of active or inactive are those of the source. Unless noted, calls follow the shape of the dose curve; as a rule, active = well fitted curve in the direction sought with a large enough effect in the repeat runs; inconclusive = weak or mixed curves; inactive = no such curve, though single readings can be large; an effect the other way counts as inactive or inconclusive.
What was measured:
[1] = A CellTox Green Cytotoxicity Assay to monitor cytotoxicity in HepG2 cells - 8 hour (AID 1224890); also: nearly all actives have a fitted effect of over 45% in size; also: potency is read from the fitted curve at half-maximal effect
How it was run: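 HepG2, 600 cells/well premixed w/ CellTox Green; 5 h settle, 37 C/5% CO2; pintool cpd add (DMSO); 37 C, 40 h; fluorescence read at 0, 8, 16, 24, 32, 40 h.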

[2] = qHTS assay to identify small molecule antagonists of the estrogen receptor alpha (ER-alpha) signaling pathway using the BG1 cell line in the presence of 0.1 nM 17-beta-estradiol - cell viability counter screen (AID 1259241); also: nearly all actives have a fitted effect of over 40% in size
How it was run: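 Following 5 days in phenol red-free medium with charcoal-stripped serum, VM7Luc4E2 cells received test compounds alongside 0.1 nM 17beta-estradiol (final) at 37C for 22 hr. Live cells were then quantified via protease-substrate fluorescence.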

[3] = qHTS assay to identify small molecule antagonists of the androgen receptor (AR) signaling pathway using the MDA cell line in the presence of 0.5 nM R1881 - cell viability counter screen (AID 1259242); also: nearly all actives have a fitted effect of over 45% in size
How it was run: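 Live-cell protease fluorescence, CellTiter-Fluor, 30 min at 37C. Cells: MDA-kb2, 3,000/well, preincubated 5 hr. Compounds plus 0.5 nM R1881 final, 16 hr, 37C, 0% CO2.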

[4] = biological target: Estrogen receptor (Homo sapiens) (UniProt P03372); experiment: qHTS assay to identify small molecule antagonists of the estrogen receptor alpha (ER-alpha) signaling pathway using the BG1 cell line in the presence of 0.1 nM 17-beta-estradiol (AID 1259244); also: nearly all actives have a fitted effect of over 50% in size
How it was run: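 Luminescence after ONE-Glo (30 min, room temperature) measured ERE-luciferase activity in VM7Luc4E2 cells treated 22 h with compound and 0.1 nM final 17beta-estradiol as stimulator.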

[5] = qHTS assay to identify small molecule phospholipidosis (PLD) inducers (AID 1259344; active = well fitted curve in the direction sought with a large enough effect; an effect the other way counts as inactive or inconclusive)
How it was run: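 After 4 h attachment on collagen I, HepG2 cells were dosed with compound alongside LipidTOX Red, kept 24 h at 37 C, fixed, and imaged for lamellar phospholipid pits.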

[6] = qHTS assay to identify small molecule HDAC inhibitors (AID 1259364); also: potency is read from the fitted curve at half-maximal effect;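 also: wild-type HCT-116 cells with endogenous class I/II HDAC activity; nearly all actives have a fitted effect of over 45% in size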; as to activity change, negative = inhibition: top concentration of the series differs between compounds
How it was run: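 HCT-116 (wild type), 1,500 cells/well, overnight; compound 2 hr 37C 5% CO2; HDAC-Glo I/II reagent 30 min RT; luminescence readout.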

[7] = qHTS assay to identify small molecule HDAC inhibitors - cell viability counter screen (AID 1259365); also: series mostly up to about 92 µM; nearly all actives have a fitted effect of over 50% in size
How it was run: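 HCT-116 wild-type, overnight attachment; 2hr drug exposure, 37C; CellTiter-Glo luminescent ATP readout after 30min RT.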

[8] = qHTS assay to identify small molecule agonists of the sonic hedgehog signaling (Shh) pathway - cell viability counter screen (AID 1259366); also: nearly all actives have a fitted effect of over 50% in size; also: potency is read from the fitted curve at half-maximal effect
How it was run: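 Compounds in DMSO were pin-transferred onto 3T3 Gli1-Luc cells that had settled 4hr; plates then stood 24hr at 37C and 5% CO2. One hour before the end, CellTiter-Fluor was added and fluorescence recorded.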

[9] = qHTS assay to identify small molecule antagonists of the sonic hedgehog signaling (Shh) pathway - cell viability counter screen (AID 1259367); also: nearly all actives have a fitted effect of over 55% in size; also: potency is read from the fitted curve at half-maximal effect
How it was run: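 Conditioned medium drove Shh signaling in 3T3 Gli1-Luc cells exposed to compounds at 37C and 5% CO2. Viability was determined from CellTiter-Fluor fluorescence, with reagent incubated 1 hr after 23 hr of treatment.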

[10] = biological target: Androgen receptor (Homo sapiens) (UniProt P10275); experiment: qHTS assay to identify small molecule antagonists of the androgen receptor (AR) signaling pathway using the MDA cell line in the presence of 0.5 nM R1881 (AID 1259243); also: nearly all actives have a fitted effect of over 50% in size
How it was run: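 MDA-kb2, MMTV-luc (AR/GR elements); 3,000 cells/well; cpd + 0.5 nM R1881 final; 16 hr 37C, 0% CO2; ONE-Glo 30 min RT; luminescence.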
% is scaled to controls: 0 for no effect and ±100 for the full control effect.

Chain of Estrogen receptor (Homo sapiens) (P03372 whole entry, looked up): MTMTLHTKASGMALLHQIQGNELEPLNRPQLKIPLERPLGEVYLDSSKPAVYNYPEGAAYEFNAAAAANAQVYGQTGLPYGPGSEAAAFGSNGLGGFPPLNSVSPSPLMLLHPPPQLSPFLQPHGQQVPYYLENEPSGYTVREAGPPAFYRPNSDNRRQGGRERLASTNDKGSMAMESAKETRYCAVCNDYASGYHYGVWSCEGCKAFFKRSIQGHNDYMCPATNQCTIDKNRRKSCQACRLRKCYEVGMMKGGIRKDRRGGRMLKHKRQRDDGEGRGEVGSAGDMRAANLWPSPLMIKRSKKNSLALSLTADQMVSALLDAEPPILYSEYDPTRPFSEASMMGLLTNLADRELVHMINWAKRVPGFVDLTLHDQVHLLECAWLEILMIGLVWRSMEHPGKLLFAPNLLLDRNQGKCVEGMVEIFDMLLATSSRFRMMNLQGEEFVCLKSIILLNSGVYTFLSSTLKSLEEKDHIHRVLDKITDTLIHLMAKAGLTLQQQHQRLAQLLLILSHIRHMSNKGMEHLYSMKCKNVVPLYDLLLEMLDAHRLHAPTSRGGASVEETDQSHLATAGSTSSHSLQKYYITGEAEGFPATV
Chain of Androgen receptor (Homo sapiens) (P10275 whole entry, looked up): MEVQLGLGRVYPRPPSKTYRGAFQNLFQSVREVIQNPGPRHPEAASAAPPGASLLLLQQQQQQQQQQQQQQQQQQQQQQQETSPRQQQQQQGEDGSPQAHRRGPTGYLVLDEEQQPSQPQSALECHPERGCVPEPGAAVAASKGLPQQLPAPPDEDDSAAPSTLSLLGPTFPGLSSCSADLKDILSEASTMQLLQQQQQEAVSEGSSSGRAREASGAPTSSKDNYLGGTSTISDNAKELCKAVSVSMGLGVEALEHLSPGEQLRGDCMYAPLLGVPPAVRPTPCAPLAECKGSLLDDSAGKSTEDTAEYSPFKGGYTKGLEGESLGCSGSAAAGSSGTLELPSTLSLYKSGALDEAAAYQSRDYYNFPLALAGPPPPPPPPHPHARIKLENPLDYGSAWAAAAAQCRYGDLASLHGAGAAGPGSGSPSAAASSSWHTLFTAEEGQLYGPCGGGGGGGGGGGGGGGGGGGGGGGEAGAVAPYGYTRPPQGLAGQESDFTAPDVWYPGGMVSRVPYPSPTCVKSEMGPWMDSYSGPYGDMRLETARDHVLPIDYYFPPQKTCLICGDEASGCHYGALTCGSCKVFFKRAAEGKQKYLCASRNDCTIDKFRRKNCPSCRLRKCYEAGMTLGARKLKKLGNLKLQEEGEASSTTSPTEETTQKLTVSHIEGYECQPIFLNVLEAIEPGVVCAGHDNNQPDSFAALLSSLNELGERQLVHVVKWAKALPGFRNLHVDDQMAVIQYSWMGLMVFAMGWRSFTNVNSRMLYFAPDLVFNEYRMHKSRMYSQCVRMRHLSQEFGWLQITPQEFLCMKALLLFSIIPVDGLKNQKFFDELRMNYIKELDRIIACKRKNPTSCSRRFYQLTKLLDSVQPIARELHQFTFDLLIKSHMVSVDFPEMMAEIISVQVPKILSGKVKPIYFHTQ

Cc1cccn2c(=O)c(-c3nnn[nH]3)cnc12
inactive: cytotoxicity increase [1] 3.76% [at 15.8 µM] | activity change, negative = cytotoxicity [2] 2.88% [at 19 µM] | viability change, negative = cytotoxic [3] 3.32% [at 19 µM] | activity change, negative = inhibition [4] 3.45% [at 19 µM] | Potency [5] | activity change, negative = inhibition [6] -1.21% [at 19 µM] | activity change, negative = cytotoxicity [7] -4.27% [at 19 µM] | viability change, negative = cytotoxic [8] 4.51% [at 19 µM] | Potency [9]

CCOC(=O)Nc1ccc(NCc2ccc(F)cc2)nc1N
inactive: Potency [1] | outcome [2] | Potency [3] | outcome [4] | Potency [5] | Potency [6] | outcome [7] | Potency [8] | Potency [9]

CN(C)CCCSc1ccccc1NC(=O)/C=C/c1ccccc1
active: Potency [1] 19 µM | Potency [6] 8.41 µM
inactive: outcome [2] | Potency [3] | outcome [4] | Potency [5] | outcome [7] | Potency [8] | Potency [9]

N[C@H](C(=O)O)c1ccc(O)cc1
inactive: cytotoxicity increase [1] -9.51% [at 15.8 µM] | activity change, negative = cytotoxicity [2] 8.37% [at 19 µM] | viability change, negative = cytotoxic [3] 0.442% [at 19 µM] | activity change, negative = inhibition [4] 12.1% [at 19 µM] | Potency [5] | activity change, negative = inhibition [6] -0.75% [at 19 µM] | activity change, negative = cytotoxicity [7] -1.63% [at 19 µM] | viability change, negative = cytotoxic [8] -2.17% [at 19 µM] | Potency [9]

O=C(O)Cc1ccc(CCNS(=O)(=O)c2ccc(Cl)cc2)cc1
inactive: Potency [1] | outcome [2] | Potency [3] | outcome [4] | Potency [5] | Potency [6] | outcome [7] | Potency [8] | Potency [9]

Cc1ccc(=O)n(-c2ccccc2)c1
inactive: Potency [1] | outcome [2] | Potency [3] | outcome [4] | Potency [5] | Potency [6] | outcome [7] | Potency [8] | Potency [9]

CCO/C([O-])=N/c1c[n+](N2CCOCC2)no1
inactive: Potency [1] | outcome [2] | Potency [3] | outcome [4] | Potency [5] | Potency [6] | outcome [7] | Potency [8] | Potency [9]

N=c1nc(N2CCCCC2)cc(N)n1O
inactive: Potency [1] | outcome [2] | Potency [3] | outcome [4] | Potency [5] | Potency [6] | outcome [7] | Potency [8] | Potency [9]

CCOC(=O)[C@H](CCc1ccccc1)N[C@@H](C)C(=O)N1[C@H](C(=O)O)C[C@@H]2CCC[C@@H]21
inactive: Potency [1] | outcome [2] | Potency [3] | outcome [4] | Potency [5] | Potency [6] | outcome [7] | Potency [8] | Potency [9]

NC(CSCC(=O)O)C(=O)O (stereo not given)
inactive: Potency [1] | outcome [2] | Potency [3] | outcome [4] | Potency [5] | Potency [6] | outcome [7] | Potency [8] | Potency [9]

O=C1NC(=O)[C@@]2(CCOc3ccc(F)cc32)N1
inactive: Potency [1] | outcome [2] | Potency [3] | outcome [4] | Potency [5] | Potency [6] | outcome [7] | Potency [8] | Potency [9]

COC(=O)[C@@H](N)Cc1ccc(O)c(O)c1
inactive: Potency [1] | outcome [2] | Potency [3] | Potency [10] | Potency [5] | outcome [7] | Potency [8] | Potency [9]

c1cnc(N2CCN(Cc3ccc4c(c3)OCO4)CC2)nc1
inactive: Potency [1] | outcome [2] | Potency [3] | outcome [4] | Potency [5] | Potency [6] | outcome [7] | Potency [8] | Potency [9]

COc1cc(C(=O)N2CCCCCCC2)cc(OC)c1OC
inactive: Potency [1] | outcome [2] | Potency [3] | outcome [4] | Potency [5] | Potency [6] | outcome [7] | Potency [8] | Potency [9]

CCN(CC)CCOCCOC(=O)C1(c2ccccc2)CCCC1
inactive: Potency [1] | outcome [2] | Potency [3] | outcome [4] | Potency [5] | Potency [6] | outcome [7]

CCN1CCC[C@H]1CNC(=O)c1c(O)c(Cl)cc(Cl)c1OC
inactive: Potency [1] | outcome [2] | Potency [3] | outcome [4] | Potency [5] | Potency [6] | outcome [7] | Potency [8] | Potency [9]

CC(C)(C)c1nnc(NS(=O)(=O)c2ccccc2)s1
inactive: Potency [1] | outcome [2] | Potency [3] | outcome [4] | Potency [5] | Potency [6] | outcome [7] | Potency [8] | Potency [9]

Cn1cc(S(C)=O)c(=O)c2ccc(F)cc21 (stereo not given)
inactive: Potency [1] | outcome [2] | Potency [3] | outcome [4] | Potency [5] | Potency [6] | outcome [7] | Potency [8] | Potency [9]

O=C(O)c1ccccc1OP(=O)(O)O
inactive: Potency [1] | outcome [2] | Potency [3] | outcome [4] | Potency [5] | Potency [6] | outcome [7] | Potency [8] | Potency [9]

O=C[C@H](O)[C@@H](O)[C@H](O)[C@H](O)CO
inactive: Potency [1] | outcome [2] | Potency [3] | outcome [4] | PLD induction [5] -4.07% [at 7.66 µM] | Potency [6] | outcome [7] | Potency [8] | Potency [9]

COc1c(N2C[C@@H]3CCCN[C@@H]3C2)c(F)cc2c(=O)c(C(=O)O)cn(C3CC3)c12
inactive: Potency [1] | outcome [2] | Potency [3] | outcome [4] | Potency [5] | Potency [6] | outcome [7] | Potency [8] | Potency [9]

O=c1cc(CO)occ1O
inactive: Potency [1] | outcome [2] | Potency [3] | outcome [4] | Potency [5] | Potency [6] | outcome [7] | Potency [8] | Potency [9]

CCN(CC)CCNC(=O)c1cc(S(C)(=O)=O)ccc1OC
inactive: Potency [1] | outcome [2] | Potency [3] | outcome [4] | Potency [5] | Potency [6] | outcome [7] | Potency [8] | Potency [9]

O=C1CCCCCCCCCCCN1
inactive: Potency [1] | outcome [2] | Potency [3] | outcome [4] | Potency [6] | outcome [7] | Potency [8] | Potency [9]

CC(C)c1cc2c(cc1S(=O)(=O)O)[C@@]1(C)CCC[C@@](C)(C(=O)O)[C@@H]1CC2
inactive: Potency [1] | outcome [2] | Potency [3] | outcome [4] | Potency [5] | outcome [7] | Potency [8] | Potency [9]

C[C@@H]1CCN(C(=O)[C@H](CCCN=C(N)N)NS(=O)(=O)c2cccc3c2NC[C@H](C)C3)[C@@H](C(=O)O)C1
inactive: Potency [1] | outcome [2] | Potency [3] | outcome [4] | Potency [5] | outcome [7] | Potency [8] | Potency [9]

CN(C)CCCNCCCN(C)C
inactive: Potency [1] | outcome [2] | Potency [3] | outcome [4] | Potency [6] | outcome [7] | Potency [8] | Potency [9]

C=C1CC[C@H]2C[C@@H]1C2(C)C
inactive: Potency [1] | outcome [2] | Potency [3] | outcome [4] | Potency [6] | outcome [7] | Potency [8] | Potency [9]

COC(=O)C1=C(C)NC(C)=C(C(=O)OC)C1c1ccccc1[N+](=O)[O-]
inactive: Potency [1] | outcome [2] | Potency [3] | outcome [4] | Potency [5] | outcome [7]
30.7 µM (active) and inactive: Potency [9]
active: Potency [8] 27.3 µM

Cc1cc2c(cc1S(N)(=O)=O)S(=O)(=O)CCC2
inactive: Potency [1] | outcome [2] | Potency [3] | outcome [4] | Potency [5] | outcome [7] | Potency [8] | Potency [9]

CC(=O)CC(C)(C)C1CCCCC1
inactive: Potency [1] | outcome [2] | Potency [3] | outcome [4] | Potency [6] | outcome [7] | Potency [8] | Potency [9]

CC(C(=O)O)c1ccc(CC2CCCC2=O)cc1 (stereo not given)
inactive: Potency [1] | outcome [2] | Potency [3] | outcome [4] | Potency [5] | outcome [7] | Potency [8] | Potency [9]

CC(=O)Nc1c(I)cc(I)c(C(=O)O)c1I
inactive: Potency [1] | outcome [2] | Potency [3] | outcome [4] | Potency [5] | Potency [6] | outcome [7] | Potency [8] | Potency [9]

N#Cc1ccc(C2CCCc3cncn32)cc1 (stereo not given)
inactive: Potency [1] | outcome [2] | Potency [3] | outcome [4] | Potency [6] | outcome [7] | Potency [8] | Potency [9]

Cc1nc2c([nH]1)c(=O)n(C)c(=O)n2Cc1ccco1
inactive: Potency [1] | outcome [2] | Potency [3] | outcome [4] | Potency [5] | outcome [7] | Potency [8] | Potency [9]

Nc1nc2c(ncn2COC(CO)CO)c(=O)[nH]1
inactive: Potency [1] | outcome [2] | Potency [3] | outcome [4] | Potency [5] | Potency [6] | outcome [7] | Potency [8] | Potency [9]
